Screens as filed in PubChem.
This is a sample that favours compounds with a hit; in the whole collection about 7.8% have one here.
MARV entry inh: inhibitors of Marburg virus binding or cell entry; actives 1.8% (n = 300,000); Marburg virus pseudotyped entry inhibition, cell reporter; Potency, µM (titrated, usually from 37.8 µM), most hits filed as inhibitors; AID 540276; calls by dose curve; tested in HEK293 cells
HCMV antiviral: blocks human cytomegalovirus replication | HFF cells, HCMV-luciferase reporter, 72 h; hits give low values | activity change, negative = inhibition, % at 57.5 µM | actives 4.5% (n = 410,000); in the data active = activity change below about -60%; inconclusive = no clear call, values can overlap the other calls; inactive = above about -39%
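Two-dose cell screen: HFF monolayers treated with compounds and infected with luciferase-expressing HCMV at 1 PFU/cell, 72 h at 37C, then lysed for luciferase measurement.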
VACV mCherry inh: vaccinia inhibition (mCherry reporter); Vaccinia virus mCherry reporter infection, fluorescence; Potency, µM (titrated, usually from 36.5 µM), most hits filed as inhibitors; actives 0.63% (n = 310,000); AID 720579; calls by dose curve; tested in A549 cells; note: nearly all actives have a fitted effect of over 35% in size
Lassa entry inh: inhibitors of Lassa virus binding or cell entry | actives 1.2% (n = 300,000) | Lassa virus pseudotype entry inhibition, cell reporter | Potency, µM (top dose mostly 37.9 µM), usual class: inhibitors; calls by dose curve; tested in HEK293 cells; note: nearly all actives have a fitted effect of over 50% in size
HCV inh: HCV inhibition; actives 3.4% (n = 340,000); Potency, µM (series often up to 41.8 µM), most hits filed as inhibitors; AID 651820; Huh7.5.1 HCVcc-Cre infection, luciferase reporter, 44 h; active = well fitted inhibition curve with a large enough effect; inconclusive = small, poorly fitted or top-dose-only effect, or another doubt; inactive = no such curve, though single readings can be large or run the other way
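Cells (1,000/well) were plated 4 h before compound, then infected with HCVcc-Cre virus (~0.5 moi). After 44 h further culture, infection was read as luciferase luminescence following a 15 min substrate incubation at room temperature.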
VACV Venus inh: vaccinia inhibition (Venus reporter); Vaccinia virus Venus reporter expression, fluorescence; AID 720580; actives 0.46% (n = 330,000); Potency, µM (titrated, usually from 36.5 µM), usual class: inhibitors; calls by dose curve; tested in A549 cells; note: nearly all actives have a fitted effect of over 30% in size
A number is an active result; i = inactive; ? = inconclusive; nt = not tested or not shown; ! = a repeat was not active; [ ] = another dose, or the depositor's remark.

SMILES	MARV entry inh	HCMV antiviral	VACV mCherry inh	Lassa entry inh	HCV inh	VACV Venus inh
CCC(=O)NC(=S)Nc1ccc(NC(=O)c2ccc(OC)cc2)cc1	i	i	i	i	i	i
COc1ccc(N(CC(=O)NN=C2CCCCCCC2)S(=O)(=O)c2ccccc2)cc1	i	-64	i	i	i	i
CCCCOc1ccc(C(O)C(CN2CCCCC2)c2ccccc2)cc1 (stereo not given)	?	?	i	?	?	i
CC[n+]1c(/C=C/c2ccc(OC)c(OC)c2)ccc2ccccc21	nt	i	nt	nt	i	nt
COc1ccc(/C=N/NC(=O)c2cccc(C(=O)N/N=C/c3ccc(OC)c(OC)c3)n2)cc1OC	nt	?	nt	nt	i	nt
O=[N+]([O-])c1cccnc1S(=O)(=O)c1ccccc1	?	-99	i	?	?	i
CC1(C)C(=O)N(CCN2CCC(C(=O)c3ccc(F)cc3)CC2)c2ccccc21	?	?	i	?	?	i
COc1ccc(-n2ncc3c2CC(C)(C)CC3NC(=O)c2ccoc2C)cc1 (stereo not given)	?	i	i	i	?	i
Cc1cc2ccccc2nc1SCC(=O)N1CCCC1	i	i	nt	i	1µM	nt
O=C1N[C@@H](Cc2ccccc2)COC(=O)[C@@H](Cc2ccc(F)cc2)CC/C=C/C[C@H]1CC(=O)N(CCO)Cc1ccccc1	nt	i	?	nt	?	11µM
CCCn1nc(NC(=O)c2cccs2)c2cc3ccccc3nc21	?	i	nt	?	11µM	nt
CC(C)(C)OC(=O)C[C@@H]1C/C=C\C[C@@H](CC(=O)N(CCO)Cc2ccccc2)C(=O)N2CCC[C@H]2COC1=O	nt	i	i	nt	i	i
COc1ccc(Cn2c(C(=O)O)c(CNCCc3cc(OC)ccc3OC)c3ccc(C)cc32)cc1	nt	-105	i	?	nt	i
Cc1ccc(S(=O)(=O)N2[C@@H](c3ccc(Cl)cc3)C(C(=O)O)=CC[C@H]2c2ccc(Cl)c(Cl)c2)cc1	nt	-64	?	nt	i	i
O=C(NCCCN1CCCCC1)c1cc(Sc2ccc(Cl)cc2)nc2ccccc12	nt	-70.7	i	i	nt	i
COc1ccc(-c2csc(-c3cccnc3)n2)cc1C	i	-103	nt	i	?	nt
Cc1cc(NC(=O)Cn2c(=O)oc3cc(S(=O)(=O)N4CCCC4)ccc32)ccc1Br	nt	i	i	i	nt	i
O=C(NNc1c2ccccc2nc2ccccc12)c1cccc(O)c1	?	-61	?	i	?	?
Cc1ccc2occ(/C=N/NC(=O)[C@@H](N)Cc3ccccc3)c(=O)c2c1	i	-84	i[7.34 µM]	i	i	i[7.34 µM]
C=CCn1c(C)cc(C(=O)CN2C(=O)c3ccccc3S2(=O)=O)c1C	?	nt	i	?	i	i
CN(CC(=O)N1CCCCCC1)S(=O)(=O)c1cccc2cccnc12	nt	i	i	nt	i	i
O=C(c1ccc(CSc2nc3ccncc3n2Cc2ccccc2F)cc1)N1CCCCC1	i	-62	i	nt	nt	i
COc1c(Cl)cc(C(=O)Nc2cccc(-c3nc4ccccc4[nH]3)c2)cc1Cl	nt	?	i	?	nt	i
O=C(CCCN1C(=O)/C(=C\c2cccs2)SC1=S)Nc1cccnc1	i	-93	i	i	i	i
O=c1c2sc3ccccc3c2n(Cc2ccc(Cl)cc2)c(=O)n1Cc1ccco1	i	i	i	i	nt	i
SMILES	MARV entry inh	HCMV antiviral	VACV mCherry inh	Lassa entry inh	HCV inh	VACV Venus inh
O=c1c2c3c(sc2n(CCN2CCOCC2)c(=O)n1C1CCCCC1)CCCCC3	nt	i	nt	nt	nt	nt
O=C(CSCC(=O)c1ccc([N+](=O)[O-])cc1)c1ccc([N+](=O)[O-])cc1	nt	nt	i	nt	nt	i
NNC(=O)c1ccc(OCC2CC(c3ccc(Cl)cc3)=NO2)cc1 (stereo not given)	?	-95	i	?	?	?
CCN1C(=O)C(Cc2nc3ccccc3c(=O)n2-c2ccccc2)c2cc(Br)ccc21 (stereo not given)	?	-70	i	i	nt	i
COc1ccccc1NC(=O)c1cc2ccc3cccnc3c2[nH]1	nt	i	i	i	nt	i
Cn1c(=O)[nH]c(=O)c2c1nc([N+](=O)[O-])n2Cc1ccccc1	?	-97	?	?	i	10µM
Cn1c(=O)c2c(ncn2CC(=O)Nc2cccc(Cl)c2Cl)n(C)c1=O	nt	i	i	i	nt	i
CCOc1ccc(NC(=O)NCCN2CCN(c3cccc(C)c3C)CC2)cc1	i	i	i	i	?	i
